We go through 1 sequence from article PMC7862700, “An all-to-all approach to the identification of sequence-specific readers for epigenetic DNA modifications on cytosine”.

Common to all, as to test: DAPPL (digital affinity profiling via proximity ligation, sequencing); 10 mM Tris-HCl pH 7.5, 50 mM NaCl, 1 mM DTT, 4% glycerol, room temperature, 30 min; GST-TFs on glutathione beads, 16-mer random dsDNA library, 0.1% formaldehyde crosslink after washing; high values mean tight binding
The target of one experiment is T1, FEV (Homo sapiens, UniProt Q99581 1-238).
T1 sequence: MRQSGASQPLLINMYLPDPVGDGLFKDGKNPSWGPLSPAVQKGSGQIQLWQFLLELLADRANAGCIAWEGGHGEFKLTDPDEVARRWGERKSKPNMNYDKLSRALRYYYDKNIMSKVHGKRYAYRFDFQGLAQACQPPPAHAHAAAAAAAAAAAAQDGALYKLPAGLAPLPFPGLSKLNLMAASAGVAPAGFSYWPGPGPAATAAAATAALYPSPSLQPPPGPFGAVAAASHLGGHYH
The settings on record: protein: recombinant; tags: N-terminal GST; dsDNA, one strand shown. The gist of the method: (§1)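 Binding signal is each hexamer's read frequency for a factor divided by its frequency in the tag-only sample. The factors were GST-fused human transcription factors from yeast, captured on glutathione beads, DNA-barcoded and pooled with that sample. Pools were incubated with 200 nmole of a random double-stranded 16-mer DNA library in Tris/NaCl/DTT/glycerol buffer at room temperature for 30 min, then washed, crosslinked with 0.1% formaldehyde, proximity-ligated with BsaI/T4 ligase (1 h, 37 °C), PCR-amplified and sequenced on an Illumina NextSeq500.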

In another experiment the target is ETV5 (Homo sapiens, UniProt P41161 1-510). The settings on record: protein: recombinant; tags: N-terminal GST; dsDNA, one strand shown. In a few lines:
as §1

The target of a further experiment is HSF1 (Homo sapiens, UniProt Q00613 1-529). To be noted: protein: recombinant; tags: N-terminal GST; chain copies: 3; dsDNA, one strand shown. The gist of the method:
as §1

A further experiment addresses T2, SPIC (Homo sapiens, UniProt Q8N5J4 1-248).
T2 sequence: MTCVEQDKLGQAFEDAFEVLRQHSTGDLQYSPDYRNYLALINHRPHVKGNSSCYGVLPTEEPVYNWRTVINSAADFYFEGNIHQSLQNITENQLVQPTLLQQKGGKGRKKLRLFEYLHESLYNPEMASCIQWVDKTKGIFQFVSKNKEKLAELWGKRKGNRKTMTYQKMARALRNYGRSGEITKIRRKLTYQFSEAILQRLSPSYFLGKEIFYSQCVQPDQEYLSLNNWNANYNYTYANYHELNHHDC
The settings on record: protein: recombinant; tags: N-terminal GST; dsDNA, one strand shown. In a few lines:
as §1

The target of the next experiment is ELF4 (Homo sapiens, UniProt Q99607 1-663). The settings on record: protein: recombinant; tags: N-terminal GST; dsDNA, one strand shown. The gist of the method:
as §1

In another experiment the target is T3, ELK4 (Homo sapiens, UniProt P28324-2 1-405).
T3 sequence: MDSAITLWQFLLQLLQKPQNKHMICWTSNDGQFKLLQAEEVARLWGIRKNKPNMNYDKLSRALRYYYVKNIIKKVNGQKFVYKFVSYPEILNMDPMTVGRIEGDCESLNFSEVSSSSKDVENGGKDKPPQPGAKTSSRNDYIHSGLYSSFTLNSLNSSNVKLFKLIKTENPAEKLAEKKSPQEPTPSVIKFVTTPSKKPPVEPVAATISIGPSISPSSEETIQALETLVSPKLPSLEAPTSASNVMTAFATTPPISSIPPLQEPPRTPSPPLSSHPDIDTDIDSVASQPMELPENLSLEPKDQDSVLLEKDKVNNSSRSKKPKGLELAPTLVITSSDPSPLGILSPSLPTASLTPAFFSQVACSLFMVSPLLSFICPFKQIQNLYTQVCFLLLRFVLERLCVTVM
The settings on record: protein: recombinant; tags: N-terminal GST; dsDNA, one strand shown. In a few lines: as §1

A further experiment deals with T4, ETV2 (Homo sapiens, UniProt O00321 1-342).
T4 sequence: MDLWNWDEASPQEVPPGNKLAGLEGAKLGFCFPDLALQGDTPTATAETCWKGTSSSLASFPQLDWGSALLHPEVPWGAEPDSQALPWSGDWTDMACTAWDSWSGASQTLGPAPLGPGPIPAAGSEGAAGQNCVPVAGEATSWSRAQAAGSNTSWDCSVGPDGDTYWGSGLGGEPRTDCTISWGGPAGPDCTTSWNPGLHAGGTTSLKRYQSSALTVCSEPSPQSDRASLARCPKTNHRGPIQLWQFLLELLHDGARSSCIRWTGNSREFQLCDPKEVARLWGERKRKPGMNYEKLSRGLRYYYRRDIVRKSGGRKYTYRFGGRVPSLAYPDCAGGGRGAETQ
To be noted: protein: recombinant; tags: N-terminal GST; dsDNA, one strand shown. The gist of the method:
as §1

Another experiment concerns the target T5, ELF3 (Homo sapiens, UniProt P78545 1-371).
T5 sequence: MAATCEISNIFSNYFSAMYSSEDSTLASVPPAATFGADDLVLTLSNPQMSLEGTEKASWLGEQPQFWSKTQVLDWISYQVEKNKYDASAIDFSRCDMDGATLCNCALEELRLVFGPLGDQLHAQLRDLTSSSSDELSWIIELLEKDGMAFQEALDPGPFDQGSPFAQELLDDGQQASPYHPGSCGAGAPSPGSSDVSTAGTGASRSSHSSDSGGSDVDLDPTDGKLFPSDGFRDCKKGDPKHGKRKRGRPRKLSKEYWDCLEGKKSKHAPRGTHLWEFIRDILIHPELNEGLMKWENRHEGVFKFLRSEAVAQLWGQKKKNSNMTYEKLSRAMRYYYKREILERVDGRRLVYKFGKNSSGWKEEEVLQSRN
The settings on record: protein: recombinant; tags: N-terminal GST; dsDNA, one strand shown. In a few lines:
as §1

The target in the next experiment is CRX (Homo sapiens, UniProt O43186 1-299). To be noted: protein: recombinant; tags: N-terminal GST; dsDNA, one strand shown. The gist of the method: as §1
Sequence of CRX (O43186 whole entry): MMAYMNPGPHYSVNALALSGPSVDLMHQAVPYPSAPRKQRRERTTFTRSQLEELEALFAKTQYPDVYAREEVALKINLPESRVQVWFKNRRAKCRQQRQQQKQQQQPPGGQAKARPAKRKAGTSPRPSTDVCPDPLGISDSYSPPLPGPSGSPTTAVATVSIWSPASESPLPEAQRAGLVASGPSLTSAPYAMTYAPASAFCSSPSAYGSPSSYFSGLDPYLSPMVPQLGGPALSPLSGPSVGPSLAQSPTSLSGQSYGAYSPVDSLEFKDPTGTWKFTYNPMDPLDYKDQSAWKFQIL
Another experiment concerns the target ETV1 (Homo sapiens, UniProt P50549 1-477). To be noted: protein: recombinant; tags: N-terminal GST; dsDNA, one strand shown. The gist of the method: as §1
The next experiment concerns the target T6, ERF (Homo sapiens, UniProt P50548 1-548).
T6 sequence: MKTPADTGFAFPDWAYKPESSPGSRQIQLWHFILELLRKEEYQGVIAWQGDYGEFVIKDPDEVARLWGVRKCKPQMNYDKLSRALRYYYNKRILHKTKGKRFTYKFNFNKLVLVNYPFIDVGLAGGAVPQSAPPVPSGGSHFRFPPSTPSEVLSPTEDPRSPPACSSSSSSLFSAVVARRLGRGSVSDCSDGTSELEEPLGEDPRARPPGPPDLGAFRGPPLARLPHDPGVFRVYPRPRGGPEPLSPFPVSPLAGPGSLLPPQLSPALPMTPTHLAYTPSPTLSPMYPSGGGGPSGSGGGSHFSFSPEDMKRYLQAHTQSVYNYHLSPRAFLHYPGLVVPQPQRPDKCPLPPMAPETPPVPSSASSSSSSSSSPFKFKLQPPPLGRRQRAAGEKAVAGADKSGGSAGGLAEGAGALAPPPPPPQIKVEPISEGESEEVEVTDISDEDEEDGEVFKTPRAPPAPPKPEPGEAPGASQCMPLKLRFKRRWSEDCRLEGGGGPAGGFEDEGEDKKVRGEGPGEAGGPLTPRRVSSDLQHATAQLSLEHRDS
The settings on record: protein: recombinant; tags: N-terminal GST; dsDNA, one strand shown. The gist of the method: as §1

Another experiment concerns the target T7, ETV3L (Homo sapiens, UniProt Q6ZN32 1-361).
T7 sequence: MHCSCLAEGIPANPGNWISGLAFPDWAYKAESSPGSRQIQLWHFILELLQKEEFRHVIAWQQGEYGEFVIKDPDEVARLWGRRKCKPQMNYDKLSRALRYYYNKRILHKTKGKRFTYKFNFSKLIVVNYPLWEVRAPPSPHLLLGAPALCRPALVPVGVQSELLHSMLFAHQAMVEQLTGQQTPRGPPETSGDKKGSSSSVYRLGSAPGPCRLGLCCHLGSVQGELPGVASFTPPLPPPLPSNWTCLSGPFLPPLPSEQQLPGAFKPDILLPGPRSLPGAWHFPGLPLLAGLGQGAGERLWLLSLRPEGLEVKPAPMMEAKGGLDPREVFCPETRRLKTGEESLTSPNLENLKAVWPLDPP
To be noted: protein: recombinant; tags: N-terminal GST; dsDNA, one strand shown. In a few lines: as §1

Another experiment has as its target T8, ETS2 (Homo sapiens, UniProt P15036 1-469).
T8 sequence: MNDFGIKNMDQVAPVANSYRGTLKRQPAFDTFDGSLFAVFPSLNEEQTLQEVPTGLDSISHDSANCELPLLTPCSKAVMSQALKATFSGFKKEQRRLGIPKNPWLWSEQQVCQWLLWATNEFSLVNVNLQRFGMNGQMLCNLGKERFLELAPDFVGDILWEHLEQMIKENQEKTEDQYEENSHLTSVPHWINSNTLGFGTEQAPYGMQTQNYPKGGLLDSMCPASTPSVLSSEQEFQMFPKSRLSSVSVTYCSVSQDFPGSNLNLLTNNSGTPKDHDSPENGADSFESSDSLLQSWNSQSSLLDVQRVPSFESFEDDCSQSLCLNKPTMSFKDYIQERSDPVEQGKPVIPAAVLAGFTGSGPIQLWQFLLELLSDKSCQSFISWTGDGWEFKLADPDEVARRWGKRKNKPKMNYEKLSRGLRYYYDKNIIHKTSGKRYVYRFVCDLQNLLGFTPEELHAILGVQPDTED
To be noted: protein: recombinant; tags: N-terminal GST; dsDNA, one strand shown. The gist of the method:
as §1

In a further experiment the target is T9, SPDEF (Homo sapiens, UniProt O95238 1-335).
T9 sequence: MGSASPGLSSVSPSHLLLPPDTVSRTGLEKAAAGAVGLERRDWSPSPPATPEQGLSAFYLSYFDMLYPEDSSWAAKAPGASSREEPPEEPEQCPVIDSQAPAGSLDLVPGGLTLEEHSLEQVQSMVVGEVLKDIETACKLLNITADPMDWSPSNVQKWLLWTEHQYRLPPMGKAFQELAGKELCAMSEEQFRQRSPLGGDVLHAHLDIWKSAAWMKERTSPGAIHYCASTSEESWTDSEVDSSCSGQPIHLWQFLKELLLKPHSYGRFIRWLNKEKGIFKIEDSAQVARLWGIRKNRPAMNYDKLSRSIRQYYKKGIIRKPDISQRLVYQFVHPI
To be noted: protein: recombinant; tags: N-terminal GST; dsDNA, one strand shown. In a few lines:
as §1

For the next experiment, the target named is T10, ETV7 (Homo sapiens, UniProt Q9Y603 1-341).
T10 sequence: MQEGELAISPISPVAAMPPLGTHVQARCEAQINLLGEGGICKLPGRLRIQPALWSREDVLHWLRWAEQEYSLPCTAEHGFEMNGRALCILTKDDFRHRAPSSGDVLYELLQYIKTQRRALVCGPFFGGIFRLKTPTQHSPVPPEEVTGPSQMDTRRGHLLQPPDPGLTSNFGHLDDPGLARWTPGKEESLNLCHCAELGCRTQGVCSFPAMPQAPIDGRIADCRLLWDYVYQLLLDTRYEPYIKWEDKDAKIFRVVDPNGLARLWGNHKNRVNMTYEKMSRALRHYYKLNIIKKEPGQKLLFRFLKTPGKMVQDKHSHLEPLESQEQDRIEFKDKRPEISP
The settings on record: protein: recombinant; tags: N-terminal GST; dsDNA, one strand shown. In a few lines:
as §1

The next experiment deals with T11, ELF5 (Homo sapiens, UniProt Q9UKW6-2 1-255).
T11 sequence: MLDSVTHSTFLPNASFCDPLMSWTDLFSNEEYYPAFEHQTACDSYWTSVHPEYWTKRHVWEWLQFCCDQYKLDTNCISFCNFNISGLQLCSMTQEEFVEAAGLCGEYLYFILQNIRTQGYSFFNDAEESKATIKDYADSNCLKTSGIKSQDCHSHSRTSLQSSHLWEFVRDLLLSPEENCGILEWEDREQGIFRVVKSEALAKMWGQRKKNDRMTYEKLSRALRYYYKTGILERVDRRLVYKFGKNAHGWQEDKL
The settings on record: protein: recombinant; tags: N-terminal GST; dsDNA, one strand shown. The gist of the method:
as §1

For a further experiment, the target named is T12, ETV3 (Homo sapiens, UniProt P41162-2 1-143).
T12 sequence: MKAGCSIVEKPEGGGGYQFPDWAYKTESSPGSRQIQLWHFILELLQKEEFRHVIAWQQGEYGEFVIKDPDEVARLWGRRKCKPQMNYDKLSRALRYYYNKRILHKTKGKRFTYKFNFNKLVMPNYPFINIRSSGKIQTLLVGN
The settings on record: protein: recombinant; tags: N-terminal GST; dsDNA, one strand shown. In a few lines: as §1

The next experiment deals with ETV6 (Homo sapiens, UniProt P41212 1-452). The settings on record: protein: recombinant; tags: N-terminal GST; dsDNA, one strand shown. The gist of the method: as §1
Sequence of ETV6 (P41212 whole entry): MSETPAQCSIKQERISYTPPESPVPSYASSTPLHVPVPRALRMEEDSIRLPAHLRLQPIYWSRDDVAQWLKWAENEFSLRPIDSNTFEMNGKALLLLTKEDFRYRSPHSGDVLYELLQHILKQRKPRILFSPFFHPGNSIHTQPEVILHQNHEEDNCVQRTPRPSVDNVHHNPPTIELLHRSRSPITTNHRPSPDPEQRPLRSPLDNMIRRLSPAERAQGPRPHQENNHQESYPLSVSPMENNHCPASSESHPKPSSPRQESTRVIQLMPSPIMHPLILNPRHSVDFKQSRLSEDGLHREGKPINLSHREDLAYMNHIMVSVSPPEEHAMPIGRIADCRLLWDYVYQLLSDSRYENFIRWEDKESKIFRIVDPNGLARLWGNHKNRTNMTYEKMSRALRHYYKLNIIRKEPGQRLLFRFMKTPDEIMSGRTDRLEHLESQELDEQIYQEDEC

Sequence of ETV1 (P50549 whole entry): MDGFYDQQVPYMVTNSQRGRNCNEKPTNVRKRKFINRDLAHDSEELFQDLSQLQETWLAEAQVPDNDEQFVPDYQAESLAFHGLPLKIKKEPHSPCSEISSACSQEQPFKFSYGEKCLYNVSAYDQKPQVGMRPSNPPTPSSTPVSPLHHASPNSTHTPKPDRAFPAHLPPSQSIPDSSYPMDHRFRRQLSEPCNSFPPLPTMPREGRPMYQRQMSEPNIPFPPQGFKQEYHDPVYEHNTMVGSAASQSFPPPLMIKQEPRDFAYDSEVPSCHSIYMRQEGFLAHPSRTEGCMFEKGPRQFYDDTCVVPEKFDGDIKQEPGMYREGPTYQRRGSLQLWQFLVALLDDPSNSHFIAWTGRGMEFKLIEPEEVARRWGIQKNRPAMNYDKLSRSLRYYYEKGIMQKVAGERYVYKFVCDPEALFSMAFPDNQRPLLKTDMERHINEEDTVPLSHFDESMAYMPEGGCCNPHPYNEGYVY
Sequence of ETV5 (P41161 whole entry): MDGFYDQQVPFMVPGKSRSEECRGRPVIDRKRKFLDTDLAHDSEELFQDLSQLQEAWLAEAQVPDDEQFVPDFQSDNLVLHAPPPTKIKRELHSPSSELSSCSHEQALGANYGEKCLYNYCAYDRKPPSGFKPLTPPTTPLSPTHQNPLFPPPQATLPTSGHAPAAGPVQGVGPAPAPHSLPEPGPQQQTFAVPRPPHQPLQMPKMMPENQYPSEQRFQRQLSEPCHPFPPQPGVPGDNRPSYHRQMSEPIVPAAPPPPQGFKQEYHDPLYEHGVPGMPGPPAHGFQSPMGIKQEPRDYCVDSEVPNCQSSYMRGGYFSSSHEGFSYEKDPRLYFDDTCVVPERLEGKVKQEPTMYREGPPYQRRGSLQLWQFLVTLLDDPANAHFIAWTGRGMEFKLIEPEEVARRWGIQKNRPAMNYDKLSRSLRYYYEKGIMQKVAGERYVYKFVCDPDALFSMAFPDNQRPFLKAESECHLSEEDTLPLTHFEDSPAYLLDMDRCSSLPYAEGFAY
Sequence of HSF1 (Q00613 whole entry): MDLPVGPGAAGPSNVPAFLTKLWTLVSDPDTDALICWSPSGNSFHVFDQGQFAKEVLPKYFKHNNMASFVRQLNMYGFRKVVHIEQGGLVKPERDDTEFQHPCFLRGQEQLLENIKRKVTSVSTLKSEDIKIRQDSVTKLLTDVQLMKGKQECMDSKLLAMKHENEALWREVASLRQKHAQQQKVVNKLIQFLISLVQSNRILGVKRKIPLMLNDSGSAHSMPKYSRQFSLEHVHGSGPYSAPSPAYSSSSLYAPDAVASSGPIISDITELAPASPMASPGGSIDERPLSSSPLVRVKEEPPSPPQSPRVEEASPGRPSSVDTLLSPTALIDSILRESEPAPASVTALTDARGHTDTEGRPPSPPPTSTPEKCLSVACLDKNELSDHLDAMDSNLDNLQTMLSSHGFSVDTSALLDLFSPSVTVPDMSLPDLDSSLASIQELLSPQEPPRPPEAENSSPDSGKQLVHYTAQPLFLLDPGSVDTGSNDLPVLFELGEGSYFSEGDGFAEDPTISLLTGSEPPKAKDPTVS
Sequence of ELF4 (Q99607 whole entry): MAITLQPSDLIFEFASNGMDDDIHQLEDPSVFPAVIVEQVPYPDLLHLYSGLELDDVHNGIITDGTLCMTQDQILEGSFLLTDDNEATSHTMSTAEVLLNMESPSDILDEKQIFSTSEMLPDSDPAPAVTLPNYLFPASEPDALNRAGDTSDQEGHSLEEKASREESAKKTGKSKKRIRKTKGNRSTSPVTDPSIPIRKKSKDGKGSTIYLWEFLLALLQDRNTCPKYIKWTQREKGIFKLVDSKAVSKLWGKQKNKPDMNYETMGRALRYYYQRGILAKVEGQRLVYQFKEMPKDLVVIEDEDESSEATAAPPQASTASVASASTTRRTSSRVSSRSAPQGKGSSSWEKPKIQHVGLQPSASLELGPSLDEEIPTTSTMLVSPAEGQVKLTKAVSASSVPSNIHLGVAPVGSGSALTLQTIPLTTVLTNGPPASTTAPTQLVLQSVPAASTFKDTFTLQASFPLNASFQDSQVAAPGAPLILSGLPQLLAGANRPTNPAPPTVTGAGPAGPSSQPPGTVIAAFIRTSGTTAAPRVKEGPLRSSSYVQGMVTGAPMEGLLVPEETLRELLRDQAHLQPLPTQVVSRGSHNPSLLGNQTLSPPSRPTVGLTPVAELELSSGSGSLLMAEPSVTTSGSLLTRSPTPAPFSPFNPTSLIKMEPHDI

Regarding AGGTCT, the binding signal is 1.11 fold enrichment (6-mer frequency, TF over GST control) with FEV; 1.2 fold enrichment (6-mer frequency, TF over GST control) with ETV5; 1.09 fold enrichment (6-mer frequency, TF over GST control) in the experiment with HSF1; 1.13 fold enrichment (6-mer frequency, TF over GST control) in the experiment with SPIC; 1.2 fold enrichment (6-mer frequency, TF over GST control) with ELF4; 1.23 fold enrichment (6-mer frequency, TF over GST control) with ELK4. Moreover, the binding signal is 1.23 fold enrichment (6-mer frequency, TF over GST control) with ETV2; 1.08 fold enrichment (6-mer frequency, TF over GST control) in the experiment with ELF3; 1.21 fold enrichment (6-mer frequency, TF over GST control) with CRX; 1.16 fold enrichment (6-mer frequency, TF over GST control) with ETV1; 1.26 fold enrichment (6-mer frequency, TF over GST control) with ERF; 1.14 fold enrichment (6-mer frequency, TF over GST control) in the experiment with ETV3L. Moreover, the binding signal was 1.2 fold enrichment (6-mer frequency, TF over GST control) in the experiment with ETS2; 1.1 fold enrichment (6-mer frequency, TF over GST control) with SPDEF; 1.2 fold enrichment (6-mer frequency, TF over GST control) with ETV7; 1.16 fold enrichment (6-mer frequency, TF over GST control) with ELF5; 1.11 fold enrichment (6-mer frequency, TF over GST control) with ETV3; 1.07 fold enrichment (6-mer frequency, TF over GST control) with ETV6.
